Screening data (PubChem)
Sampled rows, rich in hits. Any-hit rate of the full collection: about 5%.
TbPYK inhibitor = T. brucei pyruvate kinase inhibition | actives 0.12% (n = 410,000) | TbPYK enzyme, Kinase-Glo Plus ATP luminescence, 45 min | AID 624173 | Potency, µM (highest dose often 76.8 µM), for inactives: at the highest dose activity, negative = inhibition, usual class: inhibitors; further: potency means the concentration at half of the fitted maximal effect; nearly all actives have a fitted effect of over 50% in size
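Enzyme and substrate buffer are dispensed first and compound is pin-transferred. ADP at 130 uM final then starts the reaction, which runs 45 min at room temperature. Detection reagent is added for 10 min before luminescence is imaged.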
VACV Venus inh = vaccinia inhibition (Venus reporter) | Vaccinia virus Venus reporter expression, fluorescence | Potency, µM (series often up to 36.5 µM), for the others: top-dose activity change, negative = inhibition, hits mostly inhibitors | actives 0.46% (n = 330,000); calls by dose curve; tested in A549 cells; further: potency means the concentration at half of the fitted maximal effect; nearly all actives have a fitted effect of over 30% in size
LmPK inhibitor = LmPK (Leishmania mexicana) enzyme inhibition | purified LmPK, Kinase-Glo ATP luminescence, 1 h | Potency, µM (titrated, usually from 57.5 µM), for inactives: at the top dose activity change, negative = inhibition, hits mostly inhibitors | actives 0.37% (n = 290,000) | AID 1721; further: potency means the concentration at half of the fitted maximal effect
Target sequence (Q27686 whole entry, looked up): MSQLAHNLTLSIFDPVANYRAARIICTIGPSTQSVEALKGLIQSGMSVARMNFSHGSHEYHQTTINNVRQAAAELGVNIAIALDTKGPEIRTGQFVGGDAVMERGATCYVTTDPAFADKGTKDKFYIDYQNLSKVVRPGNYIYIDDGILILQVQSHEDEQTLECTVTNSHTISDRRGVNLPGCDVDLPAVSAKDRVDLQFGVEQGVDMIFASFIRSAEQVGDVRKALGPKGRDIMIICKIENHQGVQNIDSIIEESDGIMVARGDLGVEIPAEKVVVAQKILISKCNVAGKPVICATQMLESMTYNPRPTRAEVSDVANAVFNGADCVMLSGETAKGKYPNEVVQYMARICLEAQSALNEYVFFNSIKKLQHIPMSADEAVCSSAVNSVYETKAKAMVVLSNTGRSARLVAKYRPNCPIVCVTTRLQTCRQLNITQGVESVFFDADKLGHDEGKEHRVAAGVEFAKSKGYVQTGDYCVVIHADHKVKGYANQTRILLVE
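Pyruvate kinase activity monitored as ATP production (luciferase luminescence). Conditions: 0.1 nM enzyme, 0.5 mM PEP, 0.1 mM ADP, 1 h, RT; normalized against uninhibited and no-enzyme wells.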
VACV mCherry inh = vaccinia inhibition (mCherry reporter); Vaccinia virus mCherry reporter infection, fluorescence; Potency, µM (titrated, usually from 36.5 µM), for inactives: at the top dose activity change, negative = inhibition, most hits filed as inhibitors; actives 0.63% (n = 310,000); calls by dose curve; tested in A549 cells; further: potency means the concentration at half of the fitted maximal effect; nearly all actives have a fitted effect of over 35% in size
HCMV antiviral = blocks human cytomegalovirus replication | HFF cells, HCMV-luciferase reporter, 72 h; active compounds read low | activity change, negative = inhibition, % at 57.5 µM | actives 4.5% (n = 410,000); in the data active means activity change below about -60%; inconclusive means no clear call, values can overlap the other calls; inactive means above about -39%
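Two compound doses tested in HFFs infected with HCMV-luciferase, MOI 1 PFU/cell, 72 h at 37C. Lysate luminescence read with OneGlo; data normalized against buffer-only and 10uM Salinomycin inhibitor controls.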
* = called active by the depositor; [ ] = dose if it differs, or a comment. Unless noted, the call rests on the fitted dose curve; in most records, active means well fitted curve in the direction sought with a large enough effect; inconclusive means small, poorly fitted or top-dose-only effect, or another doubt; inactive means no such curve, though single readings can be large; an effect the other way counts as inactive or inconclusive. On the % scale 0 is the no-effect control and ±100 the full control effect.

Results for Cc1cccc(NS(=O)(=O)c2ccc(C)c(C(=O)OCC(=O)Nc3cc(C)on3)c2)c1 ?
TbPYK inhibitor: 5%; VACV Venus inh: 9%; LmPK inhibitor: 0%; VACV mCherry inh: 22µM*; HCMV antiviral: -39

How did Cc1sc2nc(CSc3ccccc3)nc(N3CCC(C(N)=O)CC3)c2c1C do in these assays?
TbPYK inhibitor: 4%; LmPK inhibitor: 13%; HCMV antiviral: 1

What do the screens show for `O=C(N/N=C\c1ccc2c(c1)OCO2)c1ccco1`?
TbPYK inhibitor: -22%; VACV Venus inh: -12%; LmPK inhibitor: 14µM*; VACV mCherry inh: inactive; HCMV antiviral: 103

What do the screens show for `CN(Cc1cnn(C)c1)C(=O)C1CCC(=O)N(Cc2ccc(Cl)cc2)C1` (stereo unspecified)?
TbPYK inhibitor: 1%; VACV Venus inh: -12%; LmPK inhibitor: 1%; VACV mCherry inh: inactive; HCMV antiviral: -33

How did O=C(NC1CCCCC1)c1cc(-c2ccccc2O)on1 do in these assays?
TbPYK inhibitor: -1%; VACV Venus inh: -14%; LmPK inhibitor: -9%; VACV mCherry inh: 1%; HCMV antiviral: 15

What do the screens show for `CCSc1ccccc1C(=O)N1CCN(c2nc3ccccc3s2)CC1`?
TbPYK inhibitor: -2%; VACV Venus inh: -16%[7.34 µM]; VACV mCherry inh: inactive[7.34 µM]; HCMV antiviral: -67*

What do the screens show for `COc1ccc(C)cc1NC(=O)C1CCCN(S(=O)(=O)c2cnc[nH]2)C1` (stereo unspecified)?
TbPYK inhibitor: -1%; VACV Venus inh: -5%; LmPK inhibitor: 2%; VACV mCherry inh: 14%; HCMV antiviral: -61*

How did Cc1ccccc1NC(=O)C1CCN(S(=O)(=O)c2ccccc2)CC1 do in these assays?
TbPYK inhibitor: 1%; VACV Venus inh: -5%; VACV mCherry inh: -1%; HCMV antiviral: -78*

How did Cc1ccc(C(=O)NCc2ccc3c(c2)CCN3C(=O)c2ccc(C)cc2)cc1 do in these assays?
TbPYK inhibitor: -6%; VACV Venus inh: -15%; VACV mCherry inh: -23%; HCMV antiviral: -64*

Results for O=C(CCC(=O)c1ccc(Cl)cc1)OCC(=O)c1ccccc1 ?
TbPYK inhibitor: -6%; VACV Venus inh: -8%; LmPK inhibitor: 3%; VACV mCherry inh: -4%; HCMV antiviral: -65*

What do the screens show for `O=C(Nc1cccc2ccccc12)N1CCN(c2ccc(F)cc2)CC1`?
TbPYK inhibitor: -5%; VACV Venus inh: 18%; LmPK inhibitor: 10%; HCMV antiviral: -29

What do the screens show for `CCc1ccc(CNCc2c(C(=O)O)n(Cc3ccc(C)cc3)c3cc(C)ccc23)cc1`?
TbPYK inhibitor: -10%; VACV Venus inh: inconclusive; VACV mCherry inh: inconclusive; HCMV antiviral: -94*

Results for O=c1cc(O)c2sc(Nc3ccc(F)cc3)nc2[nH]1 ?
TbPYK inhibitor: -12%; VACV Venus inh: -3%; LmPK inhibitor: -3%; VACV mCherry inh: -14%; HCMV antiviral: -92*

What do the screens show for `COc1ccc(OC)c(NS(=O)(=O)c2ccc(NC(=O)c3ccc(NS(C)(=O)=O)cc3)cc2)c1`?
TbPYK inhibitor: 0%; VACV Venus inh: -13%; LmPK inhibitor: 3%; VACV mCherry inh: -8%; HCMV antiviral: -83*

How did O=C(CCC(=O)c1ccccc1)Nc1ccc(C(=O)O)cc1 do in these assays?
TbPYK inhibitor: 2%; LmPK inhibitor: -3%; HCMV antiviral: -25

Results for O=C(CCCO)N/N=C/c1ccccc1[N+](=O)[O-] ?
TbPYK inhibitor: 5%; VACV Venus inh: -5%; LmPK inhibitor: -2%; VACV mCherry inh: -11%; HCMV antiviral: inconclusive

What do the screens show for `Clc1ccc(C2=Nn3c(Cn4nnc5ccccc54)nnc3SC2)cc1`?
TbPYK inhibitor: -19%; VACV Venus inh: -17%; LmPK inhibitor: 0%; VACV mCherry inh: -15%; HCMV antiviral: 157

How did CN(C)C(=O)c1ccc(N=Nc2c(O)c3ccccc3[nH]c2=O)cc1 do in these assays?
TbPYK inhibitor: -29%; VACV Venus inh: -6%; VACV mCherry inh: inconclusive; HCMV antiviral: 24

What do the screens show for `CCCSc1ncc(Cl)c(C(=O)Nc2ccc(S(=O)(=O)N(C)c3ccccc3)cc2)n1`?
TbPYK inhibitor: 4%; VACV Venus inh: -13%; VACV mCherry inh: -18%; HCMV antiviral: -35

How did CCOP(=O)(OCC)C(Nc1ccccn1)c1ccc(F)cc1 (stereo unspecified) do in these assays?
TbPYK inhibitor: -6%; VACV Venus inh: -7%; LmPK inhibitor: -4%; VACV mCherry inh: -19%; HCMV antiviral: -70*

Results for COc1cc(C(=O)N(C)CCOc2ccccc2)ccc1OCC(=O)Nc1cccc(C(F)(F)F)c1 ?
TbPYK inhibitor: 5%; VACV Venus inh: inconclusive; VACV mCherry inh: inconclusive; HCMV antiviral: -69*

What do the screens show for `CC12COC3(C(=O)Nc4ccccc4F)CC1CCC32C` (stereo unspecified)?
TbPYK inhibitor: 5%; LmPK inhibitor: 1%; HCMV antiviral: 43

Results for C/C(=N\N1C(=O)c2ccccc2NC1c1ccccc1)c1ccccc1O (stereo unspecified) ?
TbPYK inhibitor: -2%; VACV Venus inh: inconclusive; LmPK inhibitor: 0%; VACV mCherry inh: inconclusive; HCMV antiviral: -92*

What do the screens show for `CC(C)C[C@H](NC(=O)c1[nH]cnc1C(=O)N[C@@H](Cc1ccccc1)C(=O)OC(C)(C)C)C(=O)OC(C)(C)C`?
TbPYK inhibitor: 5%; VACV Venus inh: inconclusive; LmPK inhibitor: 1%; VACV mCherry inh: inconclusive; HCMV antiviral: -89*

What do the screens show for `CC(Sc1nc(N(C)C)nc(N2CCOCC2)n1)C(=O)Nc1ccccc1` (stereo unspecified)?
TbPYK inhibitor: 6%; VACV Venus inh: 0%; LmPK inhibitor: 5%; HCMV antiviral: -4

Results for O=C(NCc1cccnc1)c1nn(-c2ccc(Cl)cc2)nc1CO ?
TbPYK inhibitor: 0%; VACV Venus inh: -11%; VACV mCherry inh: -3%; HCMV antiviral: 46

How did OCC1CCCN(c2nc(CN3CCCCC3)nc3scc(-c4ccccc4)c23)C1 (stereo unspecified) do in these assays?
TbPYK inhibitor: 1%; LmPK inhibitor: 3%; HCMV antiviral: inconclusive

What do the screens show for `COCC(=O)N1CCC2(CC1)CN(Cc1ccc(C#N)cc1)C2`?
TbPYK inhibitor: 1%

What do the screens show for `CCn1c(NC(=O)c2ccc(COc3ccc(C)cc3[N+](=O)[O-])o2)nc2ccccc21`?
TbPYK inhibitor: -6%; LmPK inhibitor: -1%; HCMV antiviral: -63*

How did COC(=O)c1cc2occc2n1CC(=O)Nc1ccc(C)cc1C do in these assays?
TbPYK inhibitor: -2%; VACV Venus inh: 0%; LmPK inhibitor: 3%; VACV mCherry inh: -7%; HCMV antiviral: -63*

What do the screens show for `COc1ccc(Nc2nccc3c2cc(-c2ccccc2OC)n3C)cc1OC`?
HCMV antiviral: -90*

Results for CCCn1nnc(NC(=S)NC(=O)CC)n1 ?
TbPYK inhibitor: 3%; LmPK inhibitor: 3%; HCMV antiviral: 6

Results for CC(C)C(=O)N1CCN(c2ccc(NC(=O)c3ccc([N+](=O)[O-])o3)cc2Cl)CC1 ?
TbPYK inhibitor: 4%; VACV Venus inh: inconclusive; LmPK inhibitor: -1%; VACV mCherry inh: inconclusive; HCMV antiviral: -100*
